Source: PubChem BioAssay (NCI)
Compounds without any hit were thinned out: in the full panel of roughly 79,000, 15% have a hit. Activity calls are given as the source filed them. Rule as the data show it: active = growth inhibition above about 70%; inactive = the rest.

Columns and labels:
[1] = NCI Yeast Anticancer Drug Screen. Data for the mec2-1 strain (AID 157); conditions: S. cerevisiae mec2-1 strain, hits give high values
Procedure, shortened: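 Mutant yeast (mec2-1) grown with compound; growth inhibition relative to vehicle control reported.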

[2] = NCI Yeast Anticancer Drug Screen. Data for the rad14 strain (AID 159);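 also: 0% = growth of vehicle-treated control cultures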; conditions: S. cerevisiae rad14 strain growth inhibition, hits give high values
Procedure, shortened: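 Inhibition of growth is reported for a repair-deficient yeast mutant following compound treatment, calculated relative to cultures that received vehicle.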

[3] = NCI Yeast Anticancer Drug Screen. Data for the sgs1 mgt1 strain (AID 161);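 also: 0% = growth of cultures given vehicle only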; conditions: S. cerevisiae sgs1 mgt1 strain, hits give high values
Procedure, shortened: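 Growth of a repair-deficient yeast mutant was monitored after compound treatment and expressed as inhibition relative to vehicle-treated cultures.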

[4] = NCI Yeast Anticancer Drug Screen. Data for the CLN2oe strain (AID 163);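 also: 0% = growth of vehicle-only control cultures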; conditions: S. cerevisiae CLN2oe strain, hits give high values
Procedure, shortened: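 Compounds are applied to yeast harbouring a defined cell-cycle control change; reduced growth compared with vehicle-treated controls gives the value.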

[5] = NCI Yeast Anticancer Drug Screen. Data for the cln2 rad14 strain (AID 165);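 also: 0% = growth equal to vehicle treated cultures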; conditions: S. cerevisiae cln2 rad14 strain, hits give high values
Procedure, shortened: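 Readout is yeast growth inhibition versus vehicle-treated controls, using a strain with cln2 and rad14 alterations exposed to compound.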

[6] = NCI Yeast Anticancer Drug Screen. Data for the bub3 strain (AID 167); conditions: S. cerevisiae bub3 mutant strain, hits give high values
Procedure, shortened: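 Mutant yeast screening strain plus compound; vehicle-treated cultures serve as the 0% inhibition reference.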

[7] = NCI Yeast Anticancer Drug Screen. Data for the wt2 strain (AID 169); conditions: S. cerevisiae wt2 strain growth inhibition, hits give high values
Procedure, shortened: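 Against vehicle-treated controls, the growth of yeast exposed to each compound was compared, and the inhibition was recorded.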

[8] = NCI Yeast Anticancer Drug Screen. Data for the mlh1 strain (AID 171);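 also: 0% = growth of vehicle-treated control cultures of the same strain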; conditions: S. cerevisiae mlh1 strain growth inhibition, hits give high values
Procedure, shortened: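 Measured: yeast growth. Reference: vehicle-treated controls. Organism: strain with a defined alteration affecting DNA damage repair or cell cycle control, treated with compound.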

[9] = NCI Yeast Anticancer Drug Screen. Data for the sgs1 strain (AID 173);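 also: 0% = growth of vehicle-only control cultures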; conditions: S. cerevisiae sgs1 mutant, hits give high values
Procedure, shortened: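 Each compound was added to cultures of the altered yeast strain. Growth was recorded, and inhibition was derived by comparison with vehicle controls.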

[10] = NCI Yeast Anticancer Drug Screen. Data for the mlh1 rad18 strain (AID 175); conditions: S. cerevisiae mlh1 rad18 strain growth inhibition, hits give high values
Procedure, shortened: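 Genetically defined yeast (DNA repair-deficient) exposed to compounds; growth inhibition determined relative to vehicle.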

[11] = NCI Yeast Anticancer Drug Screen. Data for the rad18 strain (AID 177); conditions: S. cerevisiae rad18 mutant growth inhibition, hits give high values
Procedure, shortened: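 Vehicle-treated cultures served as the baseline for scoring compound-induced growth inhibition in DNA-repair-mutant yeast.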

[12] = NCI Yeast Anticancer Drug Screen. Data for the rad52 strain (AID 147);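 also: 0% = growth of vehicle-treated control cultures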; conditions: S. cerevisiae rad52 mutant growth inhibition, hits give high values
Procedure, shortened: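 The repair-mutant yeast strain was incubated with compounds, then growth was read and inhibition derived relative to vehicle.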

[13] = NCI Yeast Anticancer Drug Screen. Data for the wt1 strain (AID 149);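 also: 0% = growth of vehicle-treated wt1 cultures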; conditions: S. cerevisiae wt1 strain (SPY 50644) growth inhibition, hits give high values
Procedure, shortened: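 Each compound is tested on wt1 yeast and the loss of growth versus vehicle gives the inhibition value.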

[14] = NCI Yeast Anticancer Drug Screen. Data for the rad50EPP+ strain (AID 151);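 also: 0% = growth of vehicle-treated control cultures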; conditions: S. cerevisiae rad50 mutant strain, hits give high values
Procedure, shortened: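 Vehicle-normalised growth inhibition; rad50EPP+ yeast strain, altered in DNA damage repair, compound-treated.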

[15] = NCI Yeast Anticancer Drug Screen. Data for the mgt1 strain (AID 153); conditions: S. cerevisiae mgt1 mutant growth inhibition, hits give high values
Procedure, shortened: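 Vehicle-normalized growth inhibition is determined in mgt1 yeast, a strain selected for a defined alteration in DNA repair or cell cycle control.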

[16] = NCI Yeast Anticancer Drug Screen. Data for the rad50 strain (AID 155);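 also: 0% = growth of vehicle-only cultures of the same strain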; conditions: S. cerevisiae rad50 strain growth inhibition, hits give high values
Procedure, shortened: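 Vehicle-treated cultures provide the reference for the growth inhibition reported for compound-exposed, repair-deficient yeast.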

[17] = at 5.0 µM (retest, dose inferred, filed as 0.5)
[18] = at 50.0 µM (retest, dose inferred, filed as 5.0)

Measured: growth inhibition

CC1(C)C(=O)OC(n2cc(F)c(=O)[nH]c2=O)C1=O (centres undefined)
inactive: [1]; [17] 1% | [1]; at 11.0 µM -11% | [1]; at 33.0 µM 9% | [1]; [18] 34% | [1]; at 50.0 µM 2.95% | [1]; at 100.0 µM 60% | [2]; at 1.2 µM -36% | [2]; at 3.7 µM -37% | [2]; at 11.0 µM -18% | [2]; at 33.0 µM -15% | [2]; at 100.0 µM -8% | [3]; [17] 36% | [3]; at 50.0 µM 30% | [4]; at 1.2 µM 12% | [4]; at 3.7 µM 13% | [4]; at 11.0 µM -1% | [4]; at 33.0 µM 30% | [4]; at 100.0 µM -1% | [5]; [17] 27% | [5]; [18] 45% | [5]; at 50.0 µM 56.8% | [6]; at 1.2 µM 19% | [6]; at 3.7 µM 21% | [6]; [17] 45% | [6]; at 11.0 µM 19% | [6]; at 33.0 µM 37% | [6]; [18] 62% | [6]; at 50.0 µM 27.1% | [6]; at 100.0 µM 39% | [7]; at 1.2 µM 5% | [7]; at 3.7 µM 20% | [7]; at 11.0 µM 17% | [7]; at 33.0 µM 43% | [7]; at 100.0 µM 51% | [8]; at 1.2 µM -14% | [8]; at 3.7 µM -15% | [8]; at 11.0 µM -2% | [8]; at 33.0 µM 19% | [8]; at 100.0 µM 49% | [9]; at 1.2 µM -17% | [9]; at 3.7 µM -13% | [9]; at 11.0 µM -2% | [9]; at 33.0 µM 45% | [9]; at 100.0 µM 67% | [10]; [17] 13% | [10]; [18] 48% | [10]; at 50.0 µM 15.7% | [11]; at 1.2 µM 4% | [11]; at 3.7 µM 8% | [11]; at 11.0 µM 8% | [11]; at 33.0 µM 21% | [11]; at 100.0 µM 28%
active: [3]; [18] 80%

Cc1cccc2c(C(O)CBr)cc(-c3ccc(Cl)cc3)nc12 (centres undefined)
active: [12]; at 11.0 µM 98% | [12]; at 33.0 µM 96% | [12]; at 100.0 µM 87% | [13]; at 11.0 µM 98% | [13]; at 33.0 µM 97% | [13]; at 100.0 µM 91% | [15]; at 11.0 µM 98% | [15]; at 33.0 µM 97% | [15]; at 100.0 µM 92% | [16]; at 11.0 µM 98% | [16]; at 33.0 µM 96% | [16]; [18] 93% | [16]; at 50.0 µM 93.8% | [16]; at 100.0 µM 88% | [1]; at 11.0 µM 99% | [1]; at 33.0 µM 97% | [1]; [18] 96% | [1]; at 50.0 µM 96.1% | [2]; at 11.0 µM 99% | [2]; at 33.0 µM 97% | [2]; at 100.0 µM 88% | [3]; [18] 95% | [3]; at 50.0 µM 95.7% | [4]; at 11.0 µM 98% | [4]; at 33.0 µM 96% | [5]; [18] 95% | [5]; at 50.0 µM 92.8% | [6]; at 11.0 µM 98% | [6]; at 33.0 µM 96% | [6]; [18] 96% | [6]; at 50.0 µM 92.5% | [7]; at 11.0 µM 98% | [7]; at 33.0 µM 96% | [7]; at 100.0 µM 88% | [8]; at 11.0 µM 98% | [8]; at 33.0 µM 95% | [9]; at 11.0 µM 98% | [9]; at 33.0 µM 96% | [9]; at 100.0 µM 90% | [10]; [18] 95% | [10]; at 50.0 µM 95.3% | [11]; at 11.0 µM 98% | [11]; at 33.0 µM 95% | [11]; at 100.0 µM 88%
inactive: [12]; at 1.2 µM 0% | [12]; at 3.7 µM 20% | [13]; at 1.2 µM -3% | [13]; at 3.7 µM -5% | [14]; at 1.2 µM 1% | [14]; at 3.7 µM 10% | [14]; at 11.0 µM 32% | [14]; at 33.0 µM 40% | [14]; at 100.0 µM 54% | [15]; at 1.2 µM -2% | [15]; at 3.7 µM -1% | [16]; at 1.2 µM 0% | [16]; at 3.7 µM 11% | [16]; [17] 3% | [1]; at 1.2 µM 0% | [1]; at 3.7 µM 4% | [1]; [17] 1% | [1]; at 100.0 µM 51% | [2]; at 1.2 µM -4% | [2]; at 3.7 µM 3% | [3]; [17] 3% | [4]; at 1.2 µM -2% | [4]; at 3.7 µM -3% | [4]; at 100.0 µM 51% | [5]; [17] -10% | [6]; at 1.2 µM 0% | [6]; at 3.7 µM 8% | [6]; [17] -1% | [6]; at 100.0 µM 45% | [7]; at 1.2 µM -4% | [7]; at 3.7 µM -6% | [8]; at 1.2 µM -5% | [8]; at 3.7 µM 1% | [8]; at 100.0 µM 48% | [9]; at 1.2 µM -2% | [9]; at 3.7 µM 7% | [10]; [17] 1% | [11]; at 1.2 µM -3% | [11]; at 3.7 µM 17%

O=C(NCCCCCCCN1CCCCCCC1)C(C1CCCCC1)C1CCCCC1
inactive: [12]; at 1.2 µM 40% | [12]; at 3.7 µM 52% | [13]; at 1.2 µM 18% | [13]; at 3.7 µM 26% | [13]; at 11.0 µM 61% | [14]; at 1.2 µM 0% | [14]; at 3.7 µM -1% | [14]; at 11.0 µM 4% | [14]; at 33.0 µM 16% | [14]; at 100.0 µM 41% | [15]; at 1.2 µM 64% | [16]; at 1.2 µM 41% | [16]; at 3.7 µM 45% | [16]; [17] 35% | [1]; at 1.2 µM 43% | [1]; at 3.7 µM 39% | [1]; [17] 29% | [3]; [17] 36% | [4]; at 1.2 µM 53% | [4]; at 3.7 µM 65% | [5]; [17] 62% | [6]; at 1.2 µM 65% | [6]; at 3.7 µM 66% | [6]; [17] 27% | [7]; at 1.2 µM 37% | [7]; at 3.7 µM 56% | [8]; at 1.2 µM 44% | [8]; at 3.7 µM 48% | [9]; at 1.2 µM 59% | [9]; at 3.7 µM 67% | [10]; [17] 17% | [11]; at 1.2 µM 51% | [11]; at 3.7 µM 64%
active: [12]; at 11.0 µM 89% | [12]; at 33.0 µM 98% | [12]; at 100.0 µM 99% | [13]; at 33.0 µM 97% | [13]; at 100.0 µM 98% | [15]; at 3.7 µM 83% | [15]; at 11.0 µM 97% | [15]; at 33.0 µM 98% | [15]; at 100.0 µM 99% | [16]; at 11.0 µM 81% | [16]; at 33.0 µM 98% | [16]; [18] 99% | [16]; at 50.0 µM 99.3% | [16]; at 100.0 µM 98% | [1]; at 11.0 µM 85% | [1]; at 33.0 µM 98% | [1]; [18] 97% | [1]; at 50.0 µM 94.2% | [1]; at 100.0 µM 99% | [2]; at 1.2 µM 72% | [2]; at 3.7 µM 75% | [2]; at 11.0 µM 97% | [2]; at 33.0 µM 99% | [2]; at 100.0 µM 99% | [3]; [18] 98% | [3]; at 50.0 µM 99% | [4]; at 11.0 µM 92% | [4]; at 33.0 µM 97% | [4]; at 100.0 µM 98% | [5]; [18] 98% | [5]; at 50.0 µM 96.5% | [6]; at 11.0 µM 95% | [6]; at 33.0 µM 97% | [6]; [18] 99% | [6]; at 50.0 µM 99% | [6]; at 100.0 µM 98% | [7]; at 11.0 µM 95% | [7]; at 33.0 µM 98% | [7]; at 100.0 µM 99% | [8]; at 11.0 µM 95% | [8]; at 33.0 µM 98% | [8]; at 100.0 µM 99% | [9]; at 11.0 µM 95% | [9]; at 33.0 µM 98% | [9]; at 100.0 µM 99% | [10]; [18] 98% | [10]; at 50.0 µM 99.2% | [11]; at 11.0 µM 92% | [11]; at 33.0 µM 97% | [11]; at 100.0 µM 98%
